Hit rate of the full screen: of about 53,000 sequences, about 3,700 (7%) were called active. This is one part of a sample in which actives are shown more often than they occur. A number with no mark means an inactive call.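 The calls were made as follows: active = gene knockdowns whose robust z-score for IL-1 alpha signal is at least 2 or at most -2, so actives lie on both sides; inactive = the rest.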
Assay: Components of the Cytosolic LPS Sensing Pathway: Gene Identification via Genome-wide siRNA Screen;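 also: robust z of the log signal after scaling to non-targeting control siRNA wells of the plate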
Details: RAW264.7 macrophages, IL-1a HTRF, actives lie on both sides, screened at 100 nM (by protocol), cells primed 5 h with Pam3CSK4 first
In short: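 Mouse macrophage line RAW264.7 is transfected with siRNA (100 nM final), grown 48h, primed with TLR ligand Pam3CSK4 5 h and given intracellular LipidA 24 h. IL-1a in supernatant is read by HTRF and viability by luminescence.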

Sequence | z-score
GGAUAUCACUUGCUAUUCCTT against Abraxas2 | -0.406
GCAAAGAAGUGUAUGUGUUTT against Olfr273 | 0.0336
GGGAAUGAAAUGUUCUUCGTT against Ttl | -0.121
GGCCAAGUUCAACAUUCCATT against Lilrb4a | 0.539
CCUGGGCCUUAACAAGAAGTT against Upf1 | -1.32
GGCAAAUGUGGCCGUGUUUTT against Ccne1 | 0.175
GCAACUCAGAAUGUAGUGUTT against Gnai1 | 0.298
GCUAAGAAACUGGUCUCAUTT against Reg4 | -0.151
GCCAUGGCAUAAAAACUGGTT against P2rx6 | -0.329
CCUAUUUGUAGGUGAUGUUTT against B3gnt7 | -0.445
GGCAUGUGGAAAACCUCCUTT against Lrrc46 | -0.413
GGUAUCUUUAGGUUUCUGGTT against Vmn2r37 | 0.499
CGACAUGUCAAAACUCACGTT against Zfp791 | 1.22
GCCAGUGCUGGUUUGAAAUTT against Clip4 | 1.67
GGAUUUUGCCUAAAAUACATT against Sephs1 | 0.179
GGAGGAGAACAGCAAUCUUTT against Speer4d | -2.38 (active)
GCUGGAAAUGACACUGCCUTT against C1qtnf7 | 1.45
GGAUAAAGUUUAAGGAUGGTT against Vmn1r40 | -0.43
GGAAGCAUUGAAGAUAAGATT against Topbp1 | -0.273
GGAGGGACAUGGAGAUUACTT against Ptpn18 | 3.15 (active)
GGCAAGUCUGUGUGCAGAUTT against Olfr267 | 0.579
CGGGUGCCGGAAAGUUUAUTT against Klf7 | 2.84 (active)
GGAGGAACAUAUGCUCAGATT against Lce1e | -2.99 (active)
GGCACGAGGCAGAAUUUUATT against Kctd3 | 0.696
GGAGGUUGCUACAUGGUUATT against Amz1 | -0.644
GCAGAUACUGAGAUGCUAUTT against Dkk4 | 2.24 (active)
CGAGCAAAUCUCAUUCAAGTT against Oxgr1 | 3.07 (active)
CGCAUGACCUUCCAGAUGCTT against Myoz1 | 0.49
GGGUGCAAACAAAAUGAUGTT against Pgm1 | -1.42
GCCUUUAAUACAUAGGCUUTT against Cxcl9 | -0.381

Source: PubChem BioAssay AID1508600 (Functional Genomics Laboratory (NCATS/FGL), 2020)
